Assay [1] in a line: qHTS assay to identify small molecule agonists of the peroxisome proliferator-activated receptor delta (PPARd) signaling pathway - cell viability counter screen (AID 743211; active = well fitted curve in the direction sought with a large enough effect in the repeat runs; an effect the other way counts as inactive or inconclusive; note: nearly all actives have a fitted effect of over 55% in size; note: potency is the fitted concentration of half-maximal effect). The gist of the method:
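In the same wells used for beta-lactamase reporter measurement, cytotoxicity is scored by CellTiter-Glo. HEK293H PPARd-bla cells receive compound for 17 h at 37C following a 5 h settling period.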

In assay [2] the target is Peroxisome proliferator-activated receptor delta (Homo sapiens) (UniProt Q03181). As to the kind of experiment: qHTS assay to identify small molecule agonists of the peroxisome proliferator-activated receptor delta (PPARd) signaling pathway (AID 743212). Note: % is set by controls: 0 for no effect and ±100 for the full control effect. The gist of the method: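 Read-out: beta-lactamase FRET fluorescence after 2 h room-temperature incubation with LiveBLAzer B/G substrate. Cells were HEK293H carrying a UAS-bla reporter for PPARd, treated at 37 C with DMSO-dissolved compounds.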
Sequence of Peroxisome proliferator-activated receptor delta (Homo sapiens) (Q03181 whole entry, looked up): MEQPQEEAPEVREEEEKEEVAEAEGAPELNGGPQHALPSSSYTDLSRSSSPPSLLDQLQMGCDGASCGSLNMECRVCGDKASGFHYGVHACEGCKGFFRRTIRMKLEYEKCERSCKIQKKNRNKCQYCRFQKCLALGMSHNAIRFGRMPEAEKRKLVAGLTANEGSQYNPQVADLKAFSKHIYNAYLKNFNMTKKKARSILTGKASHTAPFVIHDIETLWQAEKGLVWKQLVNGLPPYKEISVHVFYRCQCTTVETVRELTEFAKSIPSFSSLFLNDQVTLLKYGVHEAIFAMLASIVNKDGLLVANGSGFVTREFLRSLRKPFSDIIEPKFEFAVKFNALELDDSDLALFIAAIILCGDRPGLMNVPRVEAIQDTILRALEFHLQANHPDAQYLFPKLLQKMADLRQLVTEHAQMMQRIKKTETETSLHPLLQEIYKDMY
A general note: In qHTS, concentration-response curves come from the screen itself.

A short description of assay [3]: qHTS assay to identify small molecule antagonists of the peroxisome proliferator-activated receptor delta (PPARd) signaling pathway - cell viability counter screen (AID 743213; active = well fitted curve in the direction sought with a large enough effect in the repeat runs; an effect the other way counts as inactive or inconclusive; note: nearly all actives have a fitted effect of over 50% in size; note: potency is the fitted concentration of half-maximal effect). The gist of the method: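 PPARd-bla HEK293H cells were treated with compounds plus agonist L165041 (300 nM final) for 17 h at 37 C. Viability was then read in the same wells by CellTiter-Glo luminescence after 30 min at room temperature.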

Assay [4] deals with Peroxisome proliferator-activated receptor delta (Homo sapiens) (UniProt Q03181). As to the kind of experiment: qHTS assay to identify small molecule antagonists of the peroxisome proliferator-activated receptor delta (PPARd) signaling pathway (AID 743215; active = well fitted inhibition curve with a large enough effect in the signal ratio in the repeat runs, not every such curve was filed as active; the % refers to the signal ratio;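 note: cells stimulated with agonist L165041 at 300 nM final during compound exposure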; note: potency is the fitted concentration of half-maximal effect). In outline:
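Cells: HEK293H with a UAS-driven beta-lactamase reporter responsive to PPARd. Compounds were co-added with L165041 (300 nM, final) and incubated 17 h at 37 C before a 2 h room-temperature FRET substrate step and fluorescence reading.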

Assay [5] addresses Bile acid receptor (Homo sapiens) (UniProt Q96RI1). As to the kind of experiment: qHTS assay to identify small molecule antagonists of the farnesoid-X-receptor (FXR) signaling pathway (AID 743217; active = well fitted inhibition curve with a large enough effect in the signal ratio in the repeat runs, not every such curve was filed as active; the % refers to the signal ratio; note: potency is the fitted concentration of half-maximal effect). The gist of the method: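 Cells carrying a UAS-driven beta-lactamase reporter (GeneBLAzer FXR-UAS-bla HEK 293T) were plated and rested 5 h at 37 °C. Compounds in DMSO were added alongside chenodeoxycholic acid agonist at 50 uM final and left 16 h at 37 °C before FRET substrate readout.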

Assay [6] is described as follows: qHTS assay to identify small molecule agonists of the farnesoid-X-receptor (FXR) signaling pathway - cell viability counter screen (AID 743218; active = well fitted curve in the direction sought with a large enough effect in the repeat runs; an effect the other way counts as inactive or inconclusive; note: % is set by controls: 0 for no effect and ±100 for the full control effect; nearly all actives have a fitted effect of over 45% in size). The gist of the method:
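Cells were seeded, left 5 h at 37 C and 5% CO2, then dosed with compound in DMSO for 16 h. After the beta-lactamase FRET read, CellTiter-Glo was added and luminescence measured 30 min later.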

The target of assay [7] is Bile acid receptor (Homo sapiens) (UniProt Q96RI1). As to the kind of experiment: qHTS assay to identify small molecule agonists of the farnesoid-X-receptor (FXR) signaling pathway (AID 743220; active = well fitted activation curve with a large enough effect in the signal ratio in the repeat runs, not every such curve was filed as active; the % refers to the signal ratio; note: % is set by controls: 0 for no effect and ±100 for the full control effect). In outline:
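FXR-UAS-bla HEK 293T cells carrying a UAS-driven beta-lactamase reporter were plated for 5 h at 37C/5% CO2, then exposed to DMSO-dissolved Tox21 10K compounds for 16 h at 37C. A LiveBLAzer B/G FRET substrate was loaded for 2 h at room temperature before fluorescence reading.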

A short description of assay [8]: qHTS assay to identify small molecule antagonists of the farnesoid-X-receptor (FXR) signaling pathway - cell viability counter screen (AID 743221; active = well fitted cell-killing curve with a large enough effect in the repeat runs, not every such curve was filed as active; note: nearly all actives have a fitted effect of over 50% in size; note: potency is the fitted concentration of half-maximal effect). In outline: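 Here viability was scored by luminescence after CellTiter-Glo addition to wells already read for beta-lactamase. Prior treatment: compound plus CDCA (50 uM final), 16 h, 37 C, HEK 293T FXR-bla cells.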
Assay [9] addresses Vitamin D3 receptor (Homo sapiens) (UniProt P11473). As to the kind of experiment: qHTS assay to identify small molecule agonists of the vitamin D receptor (VDR) signaling pathway (AID 743222). Note: % is set by controls: 0 for no effect and ±100 for the full control effect. The gist of the method:
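Cells carrying a VDR-driven beta-lactamase reporter are seeded at 2,000 per well and rested 4 h. Compounds in DMSO are added for 16 h at 37C, and FRET substrate fluorescence is measured after 2 h at room temperature.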

The target is the same in assay [10]. Put plainly: qHTS assay to identify small molecule antagonists of the vitamin D receptor (VDR) signaling pathway (AID 743223; active = well fitted inhibition curve with a large enough effect in the signal ratio in the repeat runs, not every such curve was filed as active; the % refers to the signal ratio; note: potency is the fitted concentration of half-maximal effect). The gist of the method:
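Inhibition of agonist-driven VDR signalling is scored in VDR-bla cells: 3 nM final 1alpha,25-dihydroxyvitamin D3 plus compound, 16 h at 37C, then beta-lactamase detection by FRET substrate fluorescence after 2 h.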

Assay [11] can be described thus: qHTS assay to identify small molecule agonists of the vitamin D receptor (VDR) signaling pathway - cell viability counter screen (AID 743224; active = well fitted curve in the direction sought with a large enough effect in the repeat runs; an effect the other way counts as inactive or inconclusive; note: nearly all actives have a fitted effect of over 50% in size; note: potency is the fitted concentration of half-maximal effect). The gist of the method:
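Cells: VDR-bla, 2,000/well, settled 4 h. Treatment: compounds in DMSO, 16 h, 37C/5% CO2. Readout: CellTiter-Glo luminescence after 30 min RT.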

Assay [12] in a line: qHTS assay to identify small molecule antagonists of the vitamin D receptor (VDR) signaling pathway - cell viability counter screen (AID 743225; active = well fitted curve in the direction sought with a large enough effect in the repeat runs; an effect the other way counts as inactive or inconclusive; note: nearly all actives have a fitted effect of over 50% in size; note: potency is the fitted concentration of half-maximal effect). In outline:
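Compounds were pinned onto VDR-bla HEK 293T cells together with 1-alpha,25-dihydroxyvitamin D3 at 3 nM final. After 16 h at 37C and 5% CO2 plus the reporter readout, cell viability was measured by CellTiter-Glo luminescence (30 min, room temperature).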

A short description of assay [13]: qHTS assay to identify small molecule agonists of the NFkB signaling pathway - cell viability counter screen (AID 1159515). Note: nearly all actives have a fitted effect of over 55% in size. Note: potency is the fitted concentration of half-maximal effect. In outline:
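Cells are seeded (2,000 NFkB-bla ME-180 per well), rested overnight, and dosed with DMSO-dissolved compounds for 5 hr at 37 C. Viability is then read by CellTiter-Glo luminescence after 30 min at room temperature.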

Assay [14] can be described thus: qHTS assay to identify small molecule agonists of the endoplasmic reticulum stress response signaling pathway (AID 1159516; active = well fitted activation curve with a large enough effect in the signal ratio in the repeat runs, not every such curve was filed as active; the % refers to the signal ratio; note: % is set by controls: 0 for no effect and ±100 for the full control effect). In outline: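 Cells are seeded at 1,500 per well and incubated overnight. Compounds in DMSO are added for 5 hr at 37 C, then beta-lactamase FRET substrate for 2 hr at room temperature, and fluorescence at 460 and 530 nm is measured.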
Assay [15] can be described thus: qHTS assay to identify small molecule agonists of the endoplasmic reticulum stress response signaling pathway - cell viability counter screen (AID 1159517). Note: nearly all actives have a fitted effect of over 50% in size. Note: potency is the fitted concentration of half-maximal effect. The gist of the method:
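Steps: seed 1,500 ESRE-bla HeLa cells per well; incubate overnight at 37 C, 5% CO2; add compounds in DMSO for 5 hr; run FRET substrate 2 hr RT; add CellTiter-Glo, wait 30 min, read luminescence.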

The nature of assay [16]: qHTS assay to identify small molecule antagonists of the retinoid-related orphan receptor gamma (ROR-gamma) signaling pathway - cell viability counter screen (AID 1159520; active = well fitted curve in the direction sought with a large enough effect in the repeat runs; an effect the other way counts as inactive or inconclusive; note: nearly all actives have a fitted effect of over 50% in size; note: potency is the fitted concentration of half-maximal effect). In outline:
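Tet-on ROR gamma CHO cells were given compounds for 2 hr, then doxycycline hyclate at 1 uM final, and incubated 16 hr at 37 C. Viability was measured as ATP content by CellTiter-Glo luminescence.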

In assay [17] the target is Nuclear receptor ROR-gamma (Homo sapiens) (UniProt P51449). As to the kind of experiment: qHTS assay to identify small molecule antagonists of the retinoid-related orphan receptor gamma (ROR-gamma) signaling pathway (AID 1159521; active = well fitted curve in the direction sought with a large enough effect in the repeat runs; an effect the other way counts as inactive or inconclusive; note: nearly all actives have a fitted effect of over 50% in size; note: potency is the fitted concentration of half-maximal effect). The gist of the method:
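Test compounds were applied to Tet-on RORγ CHO cells 2 h ahead of doxycycline hyclate (1 uM final). Luciferase reporter activity was quantified by luminescence after 16 h at 37 C and 5% CO2.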

The nature of assay [18]: qHTS assay to identify small molecule agonists of the AP-1 signaling pathway - cell viability counter screen (AID 1159525). Note: nearly all actives have a fitted effect of over 55% in size. Note: potency is the fitted concentration of half-maximal effect. In outline: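 Same-well cytotoxicity counter screen of the Tox21 10K library in ME-180 cells. The readout is ATP-dependent luminescence after 5 h compound treatment. Data are normalised to DMSO and tetra n-octyl ammonium bromide controls.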
Assay [19] is described as follows: qHTS assay to identify small molecule agonists of the AP-1 signaling pathway (AID 1159526). Note: % is set by controls: 0 for no effect and ±100 for the full control effect.
The target of assay [20] is Retinoic acid receptor RXR-alpha (Homo sapiens) (UniProt P19793). Put plainly: qHTS assay to identify small molecule agonists of the RXR signaling pathway (AID 1159527). Note: % is set by controls: 0 for no effect and ±100 for the full control effect; nearly all actives have a fitted effect of over 35% in size. In outline: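 Using 9-cis retinoic acid as the reference agonist, chemicals were tested in HEK 293T cells […] for 16 hr; substrate loading lasted 2 hr at room temperature.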
Sequence of Retinoic acid receptor RXR-alpha (Homo sapiens) (P19793 whole entry, looked up): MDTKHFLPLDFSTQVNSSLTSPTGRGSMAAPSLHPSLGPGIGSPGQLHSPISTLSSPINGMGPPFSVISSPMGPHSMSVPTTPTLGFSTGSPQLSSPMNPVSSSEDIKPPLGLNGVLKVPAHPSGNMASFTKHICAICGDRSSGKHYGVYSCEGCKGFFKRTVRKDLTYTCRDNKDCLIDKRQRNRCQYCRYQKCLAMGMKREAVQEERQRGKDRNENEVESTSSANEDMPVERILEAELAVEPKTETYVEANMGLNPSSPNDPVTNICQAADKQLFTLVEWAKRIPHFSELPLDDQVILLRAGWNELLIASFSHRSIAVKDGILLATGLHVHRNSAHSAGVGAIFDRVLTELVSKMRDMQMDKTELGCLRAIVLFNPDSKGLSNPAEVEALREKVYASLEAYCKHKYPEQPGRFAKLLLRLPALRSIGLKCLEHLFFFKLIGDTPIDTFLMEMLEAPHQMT

Results on nine molecules are retold here after PubChem BioAssay (Tox21).

Each structure is given as a SMILES string. “And” between values parts separate entries of the source, which are not always exact repeats. Equal entries are not always repeated. Inconclusive results are not listed. Where a structure was tested more than once in an assay, its records may differ in their call. The source made the active and inactive calls. Unless noted, calls come from the whole dose curve.

Sequence of Bile acid receptor (Homo sapiens) (Q96RI1 whole entry, looked up): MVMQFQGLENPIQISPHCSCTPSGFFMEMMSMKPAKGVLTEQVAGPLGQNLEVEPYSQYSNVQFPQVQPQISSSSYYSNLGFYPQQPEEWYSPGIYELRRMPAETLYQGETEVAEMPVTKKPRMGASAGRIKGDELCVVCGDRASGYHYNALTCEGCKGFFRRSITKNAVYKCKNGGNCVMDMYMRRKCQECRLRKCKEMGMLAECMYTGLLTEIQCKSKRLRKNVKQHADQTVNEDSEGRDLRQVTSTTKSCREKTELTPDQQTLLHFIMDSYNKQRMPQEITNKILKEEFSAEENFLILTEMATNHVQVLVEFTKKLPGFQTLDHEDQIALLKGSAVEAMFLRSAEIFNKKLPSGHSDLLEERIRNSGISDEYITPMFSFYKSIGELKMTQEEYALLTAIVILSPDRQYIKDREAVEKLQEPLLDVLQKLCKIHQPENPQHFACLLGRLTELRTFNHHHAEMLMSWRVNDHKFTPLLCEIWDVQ
Sequence of Vitamin D3 receptor (Homo sapiens) (P11473 whole entry, looked up): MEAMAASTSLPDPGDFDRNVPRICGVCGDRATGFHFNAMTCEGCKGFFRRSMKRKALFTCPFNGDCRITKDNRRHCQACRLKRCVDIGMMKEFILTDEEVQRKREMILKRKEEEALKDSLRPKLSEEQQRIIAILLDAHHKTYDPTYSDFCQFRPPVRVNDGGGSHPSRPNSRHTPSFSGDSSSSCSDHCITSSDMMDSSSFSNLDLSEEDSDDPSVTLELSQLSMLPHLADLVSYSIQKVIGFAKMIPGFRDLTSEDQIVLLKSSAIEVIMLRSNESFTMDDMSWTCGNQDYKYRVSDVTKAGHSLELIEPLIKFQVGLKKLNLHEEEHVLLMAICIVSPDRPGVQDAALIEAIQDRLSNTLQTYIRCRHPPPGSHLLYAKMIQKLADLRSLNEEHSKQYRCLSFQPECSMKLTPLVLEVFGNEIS

In the case of `CN(C)c1nc(=O)n(C2CCCCC2)c(=O)n1C`, the Potency result in [1], in assay [2], in [3], in assay [4], in assay [5] and in assay [6] was “inactive” each time. Besides, the Potency result in assay [7], in [8], in assay [10], in assay [11], in assay [12] and in assay [13] was “inactive” each time. The Potency entry in assay [14], in assay [15], in assay [16], in assay [17], in [18] and in [20] was “inactive” in each case. For the same molecule, the result in assay [9] and in assay [19] was inactive.
Consider `CC1=C(C(=O)Nc2ccccc2)SCCO1`, for which the Potency result in assay [1], in [2], in [3], in assay [4], in [5] and in [6] was “inactive” in each case. Further, the Potency entry in assay [7], in assay [8], in assay [10], in assay [11], in assay [12] and in [13] was “inactive” each time. The Potency result in assay [14], in assay [15], in assay [16], in [17], in assay [18] and in [20] was “inactive” in each case. For the same molecule, the molecule was classed as inactive in [9] and in [19].
`CCCCCCCCCC(CC)c1ccc(S(=O)(=O)O)cc1` (configuration not stated): the Potency was 48.9 µM (active) and 21.3 µM (active) in assay [13]; “inactive and 21.3 µM (active) and 21.9 µM (active)” in assay [15]; 49.5 µM (active) [middle of 4 runs] in assay [18]. For the same molecule, the Potency result in assay [16] is “inactive”.
For the molecule `CCCCC(C#N)(Cn1cncn1)c1ccc(Cl)cc1` (configuration not stated), the Potency result in [1], in assay [2], in assay [3], in assay [4], in assay [6] and in [8] was “inactive” in each case. In addition, the Potency entry in assay [11], in assay [12], in [13], in assay [14], in [15] and in assay [16] was “inactive” in each case. For the same molecule, the Potency entry in assay [18] was “inactive”. The molecule was called inactive in [19].
As to `c1ccc2c(c1)Nc1ccccc1S2`, the Potency entry in [1], in [2], in [3], in assay [4], in [6] and in [8] was “inactive” each time. The Potency result in assay [11], in assay [12], in [13], in assay [14], in assay [15] and in [16] was “inactive” throughout. For the same molecule, the Potency entry in assay [17], in [18] and in assay [20] was “inactive” in each case.
In the case of `NC(=O)CN1CCCC1=O`, the Potency result in assay [1], in assay [3], in [8], in [10], in assay [11] and in assay [12] was “inactive” in each case. Also, the Potency entry in [13], in assay [14], in assay [15], in assay [16], in assay [17] and in assay [18] was “inactive” throughout. In assay [20], the Potency entry was “inactive”. The result in [9] and in assay [19] was inactive.
Turning to `CCC[CH2][Sn]([Cl])([CH2]CCC)[CH2]CCC`, the Potency is 551 nM (active) and 1.23 µM (active) in assay [1]; 778 nM (active) and 1.95 µM (active) in [3]; 1.95 µM (active) and 2.45 µM (active) in [8]; 437 nM (active) and 1.23 µM (active) in [11]; 618 nM (active) and 3.47 µM (active) in assay [12]; 1.1 µM (active) and 1.95 µM (active) in assay [13]. The Potency was 1.74 µM (active) and 3.09 µM (active) in assay [15]; 1.54 µM (active) and 1.72 µM (active) in assay [16]; 194 nM (active) and 686 nM (active) in assay [17]; 873 nM (active) and 1.74 µM (active) in [18].
In the case of `CC(C)Nc1ccc(Nc2ccccc2)cc1`, the Potency entry in [2], in assay [6], in assay [7], in [8], in [13] and in [14] was “inactive” each time. In addition, in assay [15], the Potency result was “inactive”. In addition, the Potency in assay [3] is 43.6 µM (active); in assay [11], 43.5 µM (active) and 43.6 µM (active); in [12], 43.6 µM (active); in assay [17], 38.4 µM (active) and 54.5 µM (active); in assay [18], 43.5 µM (active) and 54.9 µM (active).
For `CC[n+]1c(-c2ccccc2)c2cc(N)ccc2c2ccc(N)cc21`, the Potency in [1] was 24.4 µM (active); in assay [4] it was 24.4 µM (active) and 23.7 µM (active); in assay [5], 7.73 µM (active) and 5.31 µM (active); in [10], 12 µM (active); in assay [11], 21.8 µM (active). The Potency entry in [2], in [3], in assay [8], in assay [12], in assay [13] and in assay [14] was “inactive” each time. For the same molecule, the Potency entry in assay [15], in assay [16], in assay [17] and in [18] was “inactive” throughout. The call in assay [9] and in assay [19] was inactive.
